Screens (PubChem)
Hits are enriched below; roughly 1.3% of the tested compounds scored in any of these assays.
gsp ag: qHTS for Agonist of gsp, the Etiologic Mutation Responsible for Fibrous Dysplasia/McCune-Albright Syndrome: qHTS; gsp mutant cells, cAMP HTRF, 30 min; 340,000 compounds, 0.13% hits; Potency, µM (titrated, usually from 76.9 µM), inactives show at the top dose activation (cAMP increase), usual class: activators; active = well fitted activation curve with a large enough effect; inconclusive = small, poorly fitted or top-dose-only effect, or another doubt; inactive = no such curve, though single readings can be large or run the other way; cell line not stated here;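 also: phosphodiesterase inhibitor Ro 20-1724 added with compounds to block cAMP breakdown; potency is read from the fitted curve at half-maximal effect; nearly all actives have a fitted effect of over 60% in size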
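Cells stably selected in G418 were plated at 2000/well, grown 16-24 hr, then given compounds in DMSO with the PDE inhibitor […] (300 uM solution added) for 30 min at 37C; cAMP was read by HTRF.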
Akt phos inh: HTS Assay for Inhibitors of Akt Phophorylation: Primary Screen | Neuro2A IGF-stimulated pAkt S473 HTRF, 20 min; hits give low values | activity change, % for hits at 50 µM | 360,000 compounds, 0.32% hits | AID 651550, 2012; in the data active = activity change below about -80%; inconclusive = mostly about -51% to -80%; also: % is scaled to controls: 0 for no effect and ±100 for the full control effect
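Neuro2A cells in DMEM with 0.5% FBS, overnight at 37 deg C, given compound at single 50 µM final, then IGF (6 nM final) for 20 min at 37 deg C. Lysed; phospho-Akt Ser473 by HTRF after 24 h, 665/615 ratio.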
RXFP1 agonist: qHTS Assay for Agonists of the Relaxin Receptor RXFP1; Relaxin receptor 1 (Homo sapiens), Q9HBX9; HEK293T-RXFP1 cAMP TR-FRET, 30 min; response scale: percent of porcine relaxin response, buffer zero; Potency, µM (titrated, usually from 57.5 µM), for inactives: at the top dose activation, hits mostly activators; 370,000 compounds, 0.3% hits; AID 2676, 2010; active = well fitted activation curve with a large enough effect; inconclusive = small, poorly fitted or top-dose-only effect; also: potency is read from the fitted curve at half-maximal effect; % is scaled to controls: 0 for no effect and ±100 for the full control effect; nearly all actives have a fitted effect of over 60% in size
Target sequence (Q9HBX9 whole entry, looked up): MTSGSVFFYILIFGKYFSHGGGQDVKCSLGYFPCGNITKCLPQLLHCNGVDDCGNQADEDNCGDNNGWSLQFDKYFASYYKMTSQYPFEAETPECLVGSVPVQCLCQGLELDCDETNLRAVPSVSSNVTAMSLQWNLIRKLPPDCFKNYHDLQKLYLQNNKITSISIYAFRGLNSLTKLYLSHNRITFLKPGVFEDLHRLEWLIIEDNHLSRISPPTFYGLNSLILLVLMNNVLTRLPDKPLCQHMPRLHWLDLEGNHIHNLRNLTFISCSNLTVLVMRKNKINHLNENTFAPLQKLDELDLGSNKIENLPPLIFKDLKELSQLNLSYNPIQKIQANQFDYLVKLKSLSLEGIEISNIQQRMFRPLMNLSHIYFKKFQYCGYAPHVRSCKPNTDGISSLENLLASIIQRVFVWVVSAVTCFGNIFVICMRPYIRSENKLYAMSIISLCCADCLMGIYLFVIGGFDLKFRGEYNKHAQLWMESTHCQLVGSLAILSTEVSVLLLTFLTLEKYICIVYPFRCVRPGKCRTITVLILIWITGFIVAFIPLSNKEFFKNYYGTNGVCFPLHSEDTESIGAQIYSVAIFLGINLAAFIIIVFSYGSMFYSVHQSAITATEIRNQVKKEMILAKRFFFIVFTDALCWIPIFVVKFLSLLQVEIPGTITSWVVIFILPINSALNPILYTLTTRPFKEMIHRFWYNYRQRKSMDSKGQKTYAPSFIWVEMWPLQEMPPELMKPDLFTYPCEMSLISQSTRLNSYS
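cAMP rise read by TR-FRET after 30 min, 37C compound exposure (up to 58 uM) in RXFP1-transfected HEK293 cells with Ro 20174 present. EC50 from Hill-equation fits, with 29 nM porcine relaxin as 100% and buffer as basal.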
gsp antagonist: qHTS for Antagonists of gsp, the Etiologic Mutation Responsible for Fibrous Dysplasia/McCune-Albright Syndrome: qHTS | gsp-mutant cells, cAMP HTRF, 30 min | Potency, µM (doses to about 76.9 µM), inactives show top-dose activity change, negative = inhibition, actives largely listed as inhibitors | 340,000 compounds, 0.4% hits | AID 624288, 2012; calls by dose curve; cell line not stated here;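 also: intracellular cAMP measured with PDE inhibitor Ro 20-1724 present during compound exposure; potency is read from the fitted curve at half-maximal effect; % is scaled to controls: 0 for no effect and ±100 for the full control effect; nearly all actives have a fitted effect of over 65% in size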
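HTRF cAMP measurement after 30 min RT detection following 30 min, 37C compound treatment alongside […] (added as 300 uM solution) in G418-selected cells seeded at 2000/well and grown 16–24 h.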
RXFP1 antag: qHTS Assay for Antagonists of the Relaxin Receptor RXFP1; activity change, negative = inhibition, % at 57.5 µM; AID 1259400, 2018; 350,000 compounds, 0.59% hits; HEK293-RXFP1, relaxin-stimulated cAMP HTRF, 30 min; hits give low values; Relaxin receptor 1 (Homo sapiens), Q9HBX9;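 active = activity change of -60% or lower, but not beyond a set lower limit; inconclusive = change between -60% and -40%, or beyond the set limit; inactive = change above -40%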; also: % is scaled to controls: 0 for no effect and ±100 for the full control effect
* = called active by the depositor; i = inactive; ? = inconclusive; · = no result shown; [ ] = dose if it differs, or a comment.

SMILES	gsp ag	Akt phos inh	RXFP1 agonist	gsp antagonist	RXFP1 antag
CCc1c(C)sc2c1CCN(C(=O)Nc1ccc(F)c(Cl)c1)C2c1ccc(F)cc1 (stereo not given)	·	·	0%	·	-19
O=c1c2ccccc2cnn1Cc1n[nH]c(=S)n1-c1ccc(F)c(Cl)c1	61%[15.4 µM]	i	16µM*	6%	5
CSCCC(NC(=O)OCc1ccccc1)C(=O)O (stereo not given)	4%	-104%*	0%	34%	4
CCOC(=O)C1CCN(c2nc3c(S(=O)(=O)c4ccccc4)nnn3c3ccsc23)CC1	·	·	22%	·	-5
CCc1cccc(C)c1NC(=O)CCn1c(=O)c2cccn2c2ccccc21	·	·	-2%	·	-3
O=C(Nc1ccccn1)c1cc(-c2cccnc2)nc2ccc(Br)cc12	40µM*	i	18%	13%	47
CCN(CCNCC(O)COCc1ccc(Cl)cc1)c1cccc(C)c1 (stereo not given)	7%[15.4 µM]	i	1%	11%	-70*
Cc1ccc(C(=O)n2nc(C)c(S(=O)(=O)N3CCCCCC3)c2C)cc1C	·	·	0%	·	·
CC(=O)c1sc(NC(=O)c2ccccc2C)nc1C	-10%	i	12%	-9%	-7
CC1(C)NC(=O)N(CC(=O)OCC(=O)c2ccc(Br)s2)C1=O	10µM*	i	·	14%	15
CCN(CC)c1ccc(Nc2nc(N3CCOCC3)c3ccccc3n2)cc1	-19%	i	2%	50µM*	-9
Cc1cccc(N2CCN(C(=O)C3CCN(c4ncnc5c4nc4n5CCCCC4)CC3)CC2C)c1 (stereo not given)	26%	i	-1%	40µM*	?
CCCCS(=O)(=O)c1oc(-c2ccc(F)cc2)nc1S(=O)(=O)c1ccc(C)cc1	·	·	0%	·	-72*
Cc1ccc(C)c(/C=C/C(=O)c2ccccc(=O)c2O)c1	-11%	i	-1%	-21%	?
Cc1ccc(NC(=O)CN2C(=O)S/C(=C/c3ccc(O)c([N+](=O)[O-])c3)C2=O)cc1C	16%[15.4 µM]	i	0%	?	-63*
Cc1ccc(Cl)cc1NS(=O)(=O)c1ccc(N2CCCCS2(=O)=O)cc1	·	·	-1%	·	15
CC(CNC(=O)Cn1ncc2c3ccccc3n(Cc3cccc(Cl)c3)c2c1=O)c1ccccc1 (stereo not given)	·	·	?	·	-6
CCOC(=O)c1cc2c(C(F)(F)F)cc(-c3cccnc3)nc2o1	25%	-112%*	2%	3%	4
Cc1nnc2c3ccccc3c(Cl)nn12	25µM*	i	?	5%	0
COc1ccccc1N1CCN(C2CCCN(C(=O)c3ccsc3)C2)CC1 (stereo not given)	-44%	i	·	9%	-13
Cc1ccc2c(c1)C(=O)OC(C(=O)Nc1ccc(C(=O)O)cc1)C2 (stereo not given)	·	·	-2%	·	·
NC(=O)NS(=O)(=O)c1ccc(Cl)cc1	·	·	·	·	10
CCCc1nc(SCC(=O)c2ccccc2)c2c(=O)n(C)c(=O)n(C)c2n1	-52%	i	3%	35µM*	-23
O=C(COC(=O)C1CCN(S(=O)(=O)c2ccc(Cl)c(C(F)(F)F)c2)CC1)NCc1ccco1	6%	i	0%	9%	-16
CCC(=O)Nc1cccc(NC(=O)CSc2nc3c(c(=O)n(C)c(=O)n3C)n2C)c1	26%[15.4 µM]	i	?	4%	15
SMILES	gsp ag	Akt phos inh	RXFP1 agonist	gsp antagonist	RXFP1 antag
COc1cc(/C=N/NC(=O)Cn2cnc3ccccc3c2=O)ccc1O	1%[15.4 µM]	i	14%	3%	-9
CCOc1ccc(C(=O)N2CC(=O)Nc3ccc(C)cc3C2c2ccc(F)cc2)cc1OCC (stereo not given)	·	·	-3%	·	-4
COCCCn1c(=O)/c(=C\c2cccc(OC)c2OC)s/c1=C(/C#N)C(=O)Nc1ccc(C(=O)O)cc1	0%	i	4%	14µM*	15
O=C(Nc1ccccc1N1CCOCC1)c1ccccc1NS(=O)(=O)c1ccc(F)c(F)c1	-32%	i	2%	3.5µM*	2
COc1ccc(N2CCN(C(=O)c3nc4nc(C)cc(C)n4n3)CC2)cc1	-1%[15.4 µM]	i	2%	1%	-7
Cc1cccc(NC(=O)Cn2nnc(C(=O)Nc3ccccc3Br)c2N)c1C	·	·	18%	·	-4
CCOc1ccc(OCC)c(Nc2nc3ccc(Cl)cc3n3cnnc23)c1	·	·	0%	·	-3
Cc1snc(SCc2ccc(F)cc2)c1C#N	-25%	i	-3%	-5%	-10
CN(CCOc1ccc(Cl)cc1)C(=O)c1cc(-c2ccco2)nc2ccccc12	-3%	i	3%	?	-70*
CCN(Cc1ccccc1)S(=O)(=O)c1cc(C(=O)Nc2cc(Cl)cc(Cl)c2)ccc1F	·	·	-1%	·	-3
CC(Sc1ncnc2c1cnn2-c1ccccc1)C(=O)NCC1CCCO1 (stereo not given)	30%	i	2%	-9%	5
COc1cccc2c(=O)cc(C)n(CC(=O)Nc3ccc(C)c(C)c3)c12	37%	i	-1%	-23%	-16
Clc1ccc2[nH]c3c(N4CCC5(CC4)OCCO5)ncnc3c2c1	9%	i	4%	35µM*	-11
O=C(CSc1nnc(-c2ccco2)n1Cc1ccccc1)c1ccccc1	12%	i	3%	-4%	-2
CCc1ccc2n(-c3ccc(OC)cc3)c([S-])c(C(=O)Nc3cc(C)cc(C)c3)[n+]2c1	10%[15.4 µM]	i	5µM*	29%	-7
Cc1cccc(CCNc2nc3ccccc3n3nnnc23)c1	4%	-87%*	9%	8%	2
COc1cccc(C(=O)NCC(c2ccc(N(C)C)cc2)N2CCCC2)c1OC (stereo not given)	·	·	-1%	·	-11
CCN(CC)CCCN(c1ccccc1)C1Cc2ccccc2C1	·	·	·	·	-12
Cc1oc2c(c1C(=O)Nc1ccccc1Br)C1=NCCN1C=N2	·	·	-3%	·	·
Cc1cc2n(n1)C(c1ccc(O)cc1)Nc1ccccc1-2 (stereo not given)	?	i	2%	-11%	12
CCOC(=O)C1=C(C)NC2=C(C(=O)C(C(=O)OCC)C(c3cccc(OC)c3)C2)C1c1ccccn1 (stereo not given)	?	i	2%	-3%	0
CC(C)N=c1scc(-c2cccs2)n1/N=C/c1ccc(O)c(O)c1O	-25%	i	1%	-14%	-63*
O=S(=O)(c1cccc(NC(=S)N2CCN(c3cccc(Cl)c3)CC2)c1)C(F)F	-3%[15.4 µM]	i	-3%	32µM*	-31
COc1ccc2cc(/C=C3\SC(=S)NC3=O)c(N3CCOCC3)nc2c1	24%	i	4%	35µM*	-19
CCn1cnc2sc(C(=O)N(Cc3ccc(N(C)C)cc3)Cc3ccco3)c(C)c2c1=O	15%	-109%*	6%	7%	-11
CCNc1nc(N)c(C(=O)C23CC4CC(CC(C4)C2)C3)s1	-15%	i	4%	-13%	-68*
